Rows were chosen to be rich in hits. Some 4.7% of all compounds tested hit in one or more screens of this group.
tim10-1 inh: growth inhibitors of tim10-1 mutant yeast, primary screen, luminescence, uHTS | S. cerevisiae tim10-1 ts strain growth, BacTiter-Glo, 24 h | inhibition, % at 20 µM | 2.2% of 330,000 active | AID 463190, 2010;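 active = inhibition of at least 40%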;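 also: mutant grown at 25 °C; 0% = DMSO wells with yeast and 100% = wells holding no yeast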
tim23-1 inh: growth inhibitors of tim23-1 mutant yeast, primary screen, luminescence, uHTS; AID 463212, 2010; inhibition, % at 20 µM; 1.3% of 330,000 active; S. cerevisiae tim23-1 growth, BacTiter-Glo luminescence, 24 h;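 active = growth inhibition of the mutant yeast at or above 50%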;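 also: temperature-sensitive mutant grown at 25 °C; plate controls were DMSO-treated mutant yeast for no effect and medium wells lacking yeast for full effect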
PfHsp90 set2: growth inhibition of PfHsp90-expressing yeast, primary screen, antimalarial PfHsp90 inhibitor project, S. cerevisiae, BacTiter-Glo luminescence, single point, set 2. BacTiter-Glo ATP, 48 h; yeast lacking PDR1 and PDR3 efflux regulators. inhibition, % at 9.4 µM. AID 504621, 2011. 0.32% of 310,000 active;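 active = every replicate shows inhibition above about 80%, whatever the replicate mean, limit read from the data; inconclusive = mean inhibition reaches the set limit but some replicate falls short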;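 also: 0% = DMSO neutral controls and 100% = 20 µM radicicol positive controls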
Calb FLC: C. albicans growth inhibition with fluconazole, primary screen, CaCi-2 strain, Alamar Blue fluorescence. 0.57% of 300,000 active. C. albicans CaCi-2 (fluconazole-resistant clinical isolate) + fluconazole, 48 h. growth inhibition, % (no concentration beside the values). AID 1979, 2009;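 active = growth inhibition above about 58% in most replicates, limit read from the data, passing the limit was not always enough; inconclusive = exactly half the replicates above a set limit; inactive = most replicates below a set limit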;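 also: all wells also contain fluconazole at 8 µg/ml as a sub-toxic cotreatment; 0% = median of DMSO wells and 100% = median of geldanamycin control wells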
TIM10 inh: growth inhibitors of isogenic TIM10 control yeast, primary screen, counter-screen for tim10-1 yeast inhibitor project, luminescence, uHTS. 1.4% of 330,000 active. inhibition, % at 10 µM. AID 463195, 2010. S. cerevisiae TIM10 strain growth, BacTiter-Glo luminescence, 24 h;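 active = inhibition of 40% or more at the single tested concentration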;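 also: wild-type TIM10 isogenic control strain grown at permissive 25 °C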
SKKanGAS inh: S. pyogenes SKKanGAS growth inhibitors in kanamycin, primary screen, streptokinase expression inhibitor project, SKKanGAS strain, BacTiter-Glo luminescence. 6 h. inhibition, % at 7.5 µM. 1.3% of 300,000 active. AID 1662, 2009;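 active = mean replicate score, as percent of positive control median, at least 50; inconclusive = mean below 50 but one replicate at or above 50; inactive = mean and every replicate below 50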;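 also: strain carries kanamycin resistance gene driven by streptokinase promoter and grows in 40 µg/ml kanamycin; loss of luminescence reflects streptokinase promoter inhibition or plain growth inhibition; 0% = median of DMSO wells and 100% = positive control at its reference dose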
Starred values were filed as active, the others as inactive; ? = inconclusive; . = no result shown.

SMILES	tim10-1 inh	tim23-1 inh	PfHsp90 set2	Calb FLC	TIM10 inh	SKKanGAS inh
O=C(CCCN1C(=O)c2cccc3cccc(c23)C1=O)N1CCN(c2ncccn2)CC1	18.5	14.7	4.1	.	8.0	.
CCCCCCOC(=O)C[N+](C)(C)CCOC1CC2CCC1(C)C2(C)C (stereo unspecified)	14.8	-24.2	5.2	102.9*	39.5	18.9
CCN1Cc2c(/C=C/c3ccccc3)nc3ccc(OC)cc3c2N(c2cccc(Cl)c2)C1	31.0	29.8	0.4	-15.2	24.0	9.1
CCc1ccc2[nH]c(=O)c(C(c3nnnn3Cc3ccccc3)N3CCOCC3)cc2c1 (stereo unspecified)	29.8	12.6	3.0	3.2	-3.1	-5.7
O=C(Nc1nc(-c2ccccn2)cs1)c1cc2ccccc2o1	12.6	19.9	104.9*	98.6*	21.3	103.9*
CCn1c(SCCN2CCOCC2)nc2c1c(=O)n(C)c(=O)n2C	13.4	7.6	16.2	-1.2	-7.0	-0.9
Nc1c(C(=O)OCC2CCCO2)c2nc3ccccc3nc2n1C1CCCC1 (stereo unspecified)	27.7	42.4	0.6	10.0	20.3	6.4
COc1ccc(N2CCN(C(=O)CSc3nc4nc(C)cc(C)n4n3)CC2)cc1	3.9	-1.2	15.6	.	9.3	.
O=C1CCCc2oc3c(cc(NS(=O)(=O)c4ccc5c6c(cccc46)C(=O)N5)c4ccccc43)c21	15.2	19.8	-2.7	35.7	-1.5	53.7*
Clc1ccc2c(N/N=C/c3cccc(Br)c3)ccnc2c1	.	.	-22.7	-4.2	.	82.4*
O=C(N/N=C(\c1ccccc1)c1ccccn1)c1ccccc1Cl	29.1	35.4	.	22.9	-0.3	65.6*
CCCOC(c1ccccc1)(c1ccc(C(F)(F)F)cc1)C(Oc1nc(C)cc(C)n1)C(=O)O (stereo unspecified)	4.1	15.6	-12.4	79.5*	10.7	-29.3
O=C(Nc1cc(-c2nc3ncccc3o2)ccc1Cl)c1cccs1	-2.5	32.2	5.9	3.8	1.7	-6.7
c1csc(CNc2ncnc3sccc23)c1	10.8	17.8	18.4	84.6*	-10.0	-3.8
Cc1ccc(C(=O)N2CCN(c3ccccc3Cl)CC2)cc1[N+](=O)[O-]	13.3	46.5	105.4*	?	10.4	15.4
COc1ccc(/C=C/C(=O)NC(=S)NNC(=O)Cc2cccs2)cc1	-3.1	-38.2	0.3	-20.3	1.8	109.2*
O=C(O)c1ccc(NC(=S)NC(=O)c2ccc(-c3ccc(Br)cc3)o2)cc1	.	.	.	-7.7	.	55.1*
Cc1c(CNCC(C)c2ccccc2)c(C(=O)O)c(C)n1Cc1ccccc1 (stereo unspecified)	6.9	7.0	11.8	1.4	-0.2	-19.4
CCOc1cc(/C=C2/NC(=S)NC2=O)ccc1OCc1ccc([N+](=O)[O-])cc1	7.2	-5.9	.	2.5	-4.6	74.4*
O=C(Nc1nnc(-c2ccccc2)o1)c1ccc(Cl)cc1	3.9	19.3	-89.5	1.8	8.2	92.0*
C=CCOc1ccccc1CN(C(=O)CCl)c1ccc2c(c1)OCO2	4.9	45.8	-24.0	-9.0	32.7	0.8
CCCCC[n+]1cccc2c3ccccc3ccc21	8.1	6.5	-10.0	-15.7	5.1	-1.8
CC(NC(=O)Nc1nnc(C(F)(F)F)s1)(C(F)(F)F)C(F)(F)F	21.7	20.7	10.4	70.6	14.9	84.1*
C#CCOCCOCCOCCNc1nc(N2CCN(C(=O)CCCCCCCCCCNC(=O)Cn3cc(C[C@@H](C)O)nn3)CC2)nc(N2CCN(C(=O)CCCCCCCCCCNC(=O)Cn3cc(C[C@@H](C)O)nn3)CC2)n1	4.3	6.0	-2.8	.	-5.1	.
NS(=O)(=O)c1ccc(Nc2nc(-c3ccc(O)cc3O)cs2)cc1	-1.4	10.6	-3.0	7.1	-3.1	-9.5
SMILES	tim10-1 inh	tim23-1 inh	PfHsp90 set2	Calb FLC	TIM10 inh	SKKanGAS inh
Cn1c(-c2c(N)n(C3CCCC3)c3nc4ccccc4nc23)nc2ccccc21	-1.3	44.1	.	30.8	21.6	102.1*
Cc1ccc(OCCn2cnc3c2c(=O)n(C)c(=O)n3C)cc1	10.0	19.3	-26.6	20.1	-11.7	-0.3
Cc1cc(-c2csc3nc[nH]c(=S)c23)cc(C)c1C	39.4	27.2	-32.3	49.1	26.3	91.6*
COCc1c(C(=O)N/N=C/c2ccncc2)nnn1-c1nonc1N	12.3	-0.2	-15.4	-13.1	-1.0	-0.5
COc1ccc(C(=O)CSc2nc(-c3ccccn3)nc(C)c2Cl)cc1	31.1	47.3	0.4	3.9	36.6	87.6*
Cn1cc(C(=O)c2ccc(Cl)cc2Cl)cc1C(=O)N/N=C(\N)COc1cccc(C(F)(F)F)c1	26.2	19.5	25.6	27.4	12.4	58.8*
O=C(Nc1nnc(C2=COCCO2)o1)c1ccc(Cc2ccccc2)cc1	31.6	-69.5	.	11.4	11.4	93.3*
COc1cc2c(cc1C1NC(=S)NC(C)=C1C(N)=O)CCCC2 (stereo unspecified)	11.8	0.9	14.8	-19.9	1.8	-4.9
Nc1nc(CN2CCN(c3ccccn3)CC2)nc(Nc2ccc(F)cc2)n1	22.5	10.2	16.3	92.3*	4.1	9.6
O=C1/C(=C\c2cccc(O)c2O)SC(=S)N1Cc1ccccc1	-49.6	39.3	108.4*	3.0	6.4	93.0*
CCCn1nnnc1NCc1ccccc1Cl	-4.9	-0.1	8.8	0.0	-6.8	-0.6
Cc1nc(C)n(CCNC(=O)c2ccco2)n1	-6.8	-4.6	13.9	5.2	-7.0	1.8
O=C(CNC(=O)c1ccco1)NNC(=O)c1cccc(Cl)c1	-8.9	-2.5	7.1	.	-4.4	.
CC(Sc1nnc(C2CC2)n1C1CC1)C(=O)c1ccc(F)cc1 (stereo unspecified)	-0.2	10.5	6.9	.	7.4	.
COc1ccc(-c2nc(SCc3ccccc3)n(S(C)(=O)=O)n2)cc1	17.0	11.1	-9.1	10.2	32.8	0.3
COc1ccccc1OCCCCCc1c(C)n[nH]c1C	17.3	13.5	10.9	9.1	17.3	66.4*
COc1ccccc1CNC(=O)CCNS(=O)(=O)c1ccc2c(c1)oc(=O)n2C	-3.0	-11.0	-20.7	-3.4	-2.3	3.1
CCc1sc(N(C(=O)Cc2ccccc2)c2cccc(F)c2)nc1-c1ccc(C)cc1	13.4	9.8	10.1	-23.4	24.5	59.4*
COc1ccc(-c2oc(NC(=O)CCl)c(C#N)c2-c2ccc(OC)cc2)cc1	33.1	41.5	12.6	-4.7	34.3	?
N#C/C(=N\Nc1ccc(S(=O)(=O)N2CCOCC2)cc1)C(N)=S	-6.7	14.2	-17.8	2.5	7.1	64.7*
O=C1C2C3C=CC(C3)C2C(=O)N1CN(Cc1ccccc1)CN1C(=O)C2C3C=CC(C3)C2C1=O (stereo unspecified)	22.5	28.2	113.1*	-13.8	4.9	5.1

Screens from PubChem.
